D2 ag-1: human D2 receptor agonism in beta-arrestin assay | P14416 | DiscoveRx PathHunter D2 beta-arrestin, luminescence, 90 min; 100% = 57 uM dopamine signal | activation, % (concentration not given with the values) | 360,000 tested, 0.084% active | AID 624465; in the data active means activation above about 40%; inconclusive means between about 15% and that limit
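DiscoveRx PathHunter D2 beta-arrestin cells (2,100/well) attached overnight, then compound-stimulated 90 min at 37 C in HBSS/10 mM HEPES/0.1% Tween-20 buffer; beta-galactosidase complementation read by luminescence after 1 h at ambient temperature. Dopamine 57 uM final (EC100) as control.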
D2 PAM-1: positive allosteric modulators of human D2 dopamine receptor. DiscoveRx D2 beta-arrestin cells, luminescence, 90 min; 100% = 57 uM dopamine signal. potentiation, % (test concentration not listed). 360,000 tested, 0.23% active; in the data active means potentiation above about 50%; inconclusive means mostly about 30% to 49%
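PathHunter beta-arrestin assay in DiscoveRx D2 cells. Compounds were added with an EC20 of dopamine (50 nM final) for 90 min at 37 deg C. Luminescence was read 1 h after detection reagent, with 57 uM dopamine as the EC100 control.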
D2 ag-2: D2 dopamine receptor (human) agonism; P14416; HEK293 T-REx D2 cells, calcium flux agonist mode; activation, % at 2 µM; 340,000 tested, 0.53% active;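 active means activation over 3 SD above normal in the single-dose calcium agonist read, cut at about 30% in these data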; further: 0% is about no effect
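Agonism is scored from calcium flux in a force-coupled, inducible HEK293 cell line expressing D2, read kinetically for 180 s after compound addition against dopamine controls.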
D2 antag: antagonizes the human D2 dopamine receptor | P14416 | HEK293 TREx D2 cells, calcium flux, dopamine EC80 | inhibition, % at 10 µM | 340,000 tested, 2% active; in the data active means inhibition above about 30%; inactive means below that, where a call was filed; further: 0% is about no effect
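In this primary screen, negative modulation is detected by tracking calcium flux after an EC80 dopamine challenge in inducible HEK293 T-REx D2 cells preexposed to test compound for 180 s.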
D2 PAM-2: D2 dopamine receptor (human) potentiation. potentiation, % at 10 µM. HEK293 T-REx D2, calcium flux, EC20 dopamine potentiation. 340,000 tested, 0.34% active. P14416;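 active means potentiation over 3 SD above the plate norm, cut at about 30% in these data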; further: 0% is about no effect
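Calcium flux readout, no-wash dye, 1 read/s. Inducible HEK293 Trex D2 line, overnight 30 C. Compound alone 180 s (agonist flags), then EC20 dopamine, another 180 s to score potentiation.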
D3 arrestin ag: confirmation of human D3 dopamine receptor agonists, beta-arrestin; shares compounds with D2 ag-2; DiscoveRx D3 beta-arrestin cells, luminescence, 90 min; Potency, µM (highest dose often 76.9 µM), for the others: top-dose activation, hits mostly activators; 2,300 tested, 4% active; AID 720506;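 further: potency means the concentration at half of the fitted maximal effect; 100% = dopamine control response; nearly all actives have a fitted effect of over 70% in size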
Target sequence (P35462 whole entry, looked up): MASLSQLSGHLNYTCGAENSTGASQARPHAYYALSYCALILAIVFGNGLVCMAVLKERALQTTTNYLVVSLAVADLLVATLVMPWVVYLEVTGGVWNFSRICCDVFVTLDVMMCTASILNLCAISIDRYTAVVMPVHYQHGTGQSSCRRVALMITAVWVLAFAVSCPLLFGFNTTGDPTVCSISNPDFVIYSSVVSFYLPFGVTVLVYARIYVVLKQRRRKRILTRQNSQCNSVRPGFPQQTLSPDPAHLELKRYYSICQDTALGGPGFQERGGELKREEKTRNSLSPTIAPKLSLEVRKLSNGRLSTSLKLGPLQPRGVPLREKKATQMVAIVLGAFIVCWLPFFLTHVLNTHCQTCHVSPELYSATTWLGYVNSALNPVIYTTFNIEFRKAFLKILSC
D2 ag-3: D2 receptor agonism, beta-arrestin counterscreen | 2,300 tested, 5.9% active | shares compounds with D2 ag-2 | AID 720507 | Potency, µM (highest dose often 76.9 µM), for the others: at the top dose activation, actives largely listed as activators | DiscoveRx PathHunter D2 beta-arrestin, luminescence, 90 min; response scale: percent relative to full dopamine signal; further: potency means the concentration at half of the fitted maximal effect; % of control where 0% means no effect; nearly all actives have a fitted effect of over 70% in size
Active calls of the source: *; u = inconclusive; x = no result given. This is a sample that favours compounds with a hit; in the whole collection about 2.4% have one here. Unless noted, the call rests on the fitted dose curve; in most records, active means well fitted activation curve with a large enough effect; inconclusive means small, poorly fitted or top-dose-only effect; inactive means flat fitted curve, though single readings scatter.

SMILES	D2 ag-1	D2 PAM-1	D2 ag-2	D2 antag	D2 PAM-2	D3 arrestin ag	D2 ag-3
O=c1[nH]c(CN2CCN(c3ccccc3)CC2)nc2scc(-c3ccccc3)c12	-5	-10	8	32*	4	u	24%
CCO/C=C1\SC(=S)N(c2ccc(Cl)cc2)C1=O	-5	-9	0	-8	4	x	x
CCCC(=O)N1CCN(Cc2ccc3c(c2)OCO3)CC1	5	8	61*	-1	-32	-11%	10%
COc1ccc(C2=CC(c3ccc(F)cc3)n3ncc(C(=O)Nc4ccc(C)cc4)c3N2)cc1 (configuration not stated)	x	x	4	x	-2	x	x
COc1cccc(CN2CCC(C(=O)N3CCN(Cc4ccc5c(c4)OCO5)CC3)CC2)c1	-4	-21	1	5	-1	x	x
OC(COc1ccc2c(c1)OCO2)CN1CCN(c2ccccc2)CC1 (configuration not stated)	u	-14	71*	82*	-32	u	u
CC(=O)c1sc2nsc(SCCN3CCCCC3)c2c1N	2	-14	5	-14	-3	x	x
CCCNC(=O)C(Cc1cccc(Cl)c1)NC(=O)c1ccc(C#N)cc1 (configuration not stated)	-9	-2	0	10	18	x	x
O=C(CN1C(=O)COc2ccccc21)NCCCN1CCN(c2ccccc2F)CC1	14	-32	56*	78*	-18	2%	20%
CN(CC(=O)NCc1ccccc1)CC(=O)Nc1ccc(Cl)c(C(F)(F)F)c1	7	-1	2	22	3	4%	3%
O=C(Nc1ccnn1C1CCN(C/C=C/c2ccccc2)CC1)c1cccc(F)c1	0	-31	3	-4	-7	x	x
CCCCc1ccc(NC(=S)N2CCN(c3ccccn3)CC2)cc1	9	-10	1	-6	11	x	x
COc1ccc(NC(=O)N2CCc3c(sc4c3CCCC4)C2c2ccc(F)cc2)cc1 (configuration not stated)	x	x	x	x	-3	x	x
COc1ccc(S(N)(=O)=O)cc1C(=O)NCCCN1CCN(c2ccccc2OC)CC1	8	-36	60*	77*	-31	-2%	2%
CCn1c2ccccc2c2cc(CN3CCN(C(=O)c4ccco4)CC3)ccc21	-1	-28	27	29	-14	u	15%
Cc1ccc(C2C=C(c3ccccc3)Nc3nc(NS(=O)(=O)c4ccc(C)cc4)nn32)cc1 (configuration not stated)	x	x	2	x	-4	x	x
CCOc1ccc2noc3c2c1C(=O)c1ccccc1-3	2	5	x	x	x	x	x
c1nc(N2CCN(Cc3ccc4c(c3)OCO4)CC2)c2[nH]cnc2n1	9	81*	x	x	x	16%	2.8µM*
CCC1CCc2sc(C(=O)O)cc2C1 (configuration not stated)	-1	-3	0	-15	7	x	x
O=C(CCN1CCN(c2ccccc2)CC1)NNC(=O)c1cccc2ccccc12	u	-18	74*	85*	-16	u	18%
COc1ccccc1CNC(=O)CSc1nc(=O)[nH]c2c1CCCC2	x	x	1	x	6	x	x
CC(=O)c1cccc(OCC(O)CNCCOc2ccc(C)cc2)c1 (configuration not stated)	12	-7	53*	42*	-23	-2%	5%
CSCCC(NS(=O)(=O)c1ccc(Cl)c(Cl)c1)C(=O)O (configuration not stated)	-4	-6	0	1	-7	x	x
COc1ccccc1OCc1nnc(-c2ccccc2)o1	x	x	0	x	-1	x	x
COc1ccccc1N1CCN(C(CNS(=O)(=O)c2ccccc2)c2ccccc2)CC1 (configuration not stated)	-1	-33	7	20	-15	-7%	-1%
O=C(NCCCn1ccnc1)C(=O)NCC(c1cccnc1)N1CCN(c2ccccc2)CC1 (configuration not stated)	-4	-5	43*	3	-13	5%	12%
CC(NS(=O)(=O)c1ccc(OCC(=O)N2CCOCC2)c(Cl)c1)c1ccccc1 (configuration not stated)	-1	-4	0	3	-2	x	x
CCC(=O)N1c2ccccc2CC1C(=O)NCCc1ccc(Cl)cc1 (configuration not stated)	x	x	-4	x	0	x	x

Compound activity as filed in PubChem BioAssay.
